Screen size: about 5,500 compounds; about 2,000 (36%) were called active. Another 18% or so got no clear call; they are omitted. Cut-off read from the data, not from the text of the source: active = normalized growth mostly below about 0.91 (no sharp cut-off); inconclusive = no clear call, values can overlap the other calls; inactive = mostly above about 0.92. The list shows a part of the results.
Experiment: chemical genetic growth profiling, strain panel (AID 1159580);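 note: tested at 20 µM; growth read once vehicle control cultures reached saturation at 30 °C; 1 = growth at the plate median or of vehicle wells; lower values mean less growth of the strain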
Conditions: growth OD

Measured: normalized growth

Nc1nc2ncc(=O)[nH]c2c(=O)[nH]1
inactive: S. cerevisiae deletion strains, locus YJR075W, strain HOC1, stronger effect = lower value 1.02 | S. cerevisiae deletion strains, locus YKL009W, strain mrt4, stronger effect = lower value 0.973 | S. cerevisiae deletion strains, locus YKL068W, stronger effect = lower value 0.981 | S. cerevisiae deletion strains, locus YKL085W, strain MDH1 (second series), stronger effect = lower value 0.991 | S. cerevisiae deletion strains, locus YKL085W, strain MDH1, stronger effect = lower value 0.991 | S. cerevisiae deletion strains, locus YKL160W, strain elf1, stronger effect = lower value 0.975 | S. cerevisiae deletion strains, locus YKL190W, strain CNB1, stronger effect = lower value 0.991 | S. cerevisiae deletion strains, locus YKR001C, strain vps1, stronger effect = lower value 0.999 | S. cerevisiae deletion strains, locus YKR026C, strain gcn3, stronger effect = lower value 0.977 | S. cerevisiae deletion strains, locus YKR091W, strain srl3, stronger effect = lower value 0.979 | S. cerevisiae deletion strains, locus YLL001W, strain dnm1, stronger effect = lower value 0.946 | S. cerevisiae deletion strains, locus YLL026W, stronger effect = lower value 0.982 | S. cerevisiae deletion strains, locus YLL041C, strain sdh2, stronger effect = lower value 0.976 | S. cerevisiae deletion strains, locus YLR027C, strain aat2, stronger effect = lower value 0.984 | S. cerevisiae deletion strains, locus YLR039C, strain RIC1, stronger effect = lower value 0.997 | S. cerevisiae deletion strains, locus YLR058C, strain SHM2, stronger effect = lower value 0.996 | S. cerevisiae deletion strains, locus YLR102C, strain apc9, stronger effect = lower value 0.984 | S. cerevisiae deletion strains, locus YLR113W, strain HOG1, stronger effect = lower value 0.941 | S. cerevisiae deletion strains, locus YLR221C, strain rsa3, stronger effect = lower value 0.977 | S. cerevisiae deletion strains, locus YLR258W, strain gsy2, stronger effect = lower value 0.982 | S. cerevisiae deletion strains, locus YLR262C, strain YPT6 (second series), stronger effect = lower value 0.986 | S. cerevisiae deletion strains, locus YLR262C, strain YPT6, stronger effect = lower value 0.994 | S. cerevisiae deletion strains, locus YLR268W, strain sec22, stronger effect = lower value 1.01 | S. cerevisiae deletion strains, locus YLR320W, strain mms22, stronger effect = lower value 0.972 | S. cerevisiae deletion strains, locus YLR330W, strain CHS5, stronger effect = lower value 0.992 | S. cerevisiae deletion strains, locus YLR342W, strain FKS1 (second series), stronger effect = lower value 0.997 | S. cerevisiae deletion strains, locus YLR342W, strain FKS1, stronger effect = lower value 0.987 | S. cerevisiae deletion strains, locus YLR357W, strain rsc2, stronger effect = lower value 0.967 | S. cerevisiae deletion strains, locus YLR370C, strain arc18, stronger effect = lower value 0.965 | S. cerevisiae deletion strains, locus YLR371W, strain rom2, stronger effect = lower value 0.976 | S. cerevisiae deletion strains, locus YLR384C, strain iki3, stronger effect = lower value 0.968 | S. cerevisiae deletion strains, locus YLR418C, strain cdc73, stronger effect = lower value 1.05 | S. cerevisiae deletion strains, locus YML016C, strain PPZ1, stronger effect = lower value 1 | S. cerevisiae deletion strains, locus YML032C, strain rad52, stronger effect = lower value 0.967 | S. cerevisiae deletion strains, locus YML120C, strain ndi1, stronger effect = lower value 0.972 | S. cerevisiae deletion strains, locus YML124C, strain tub3, stronger effect = lower value 0.998 | S. cerevisiae deletion strains, locus YMR058W, strain fet3, stronger effect = lower value 0.988 | S. cerevisiae deletion strains, locus YMR078C, strain ctf18, stronger effect = lower value 0.979 | S. cerevisiae deletion strains, locus YMR125W, strain sto1, stronger effect = lower value 0.969 | S. cerevisiae deletion strains, locus YMR129W, stronger effect = lower value 0.972 | S. cerevisiae deletion strains, locus YMR205C, strain PFK2, stronger effect = lower value 0.967 | S. cerevisiae deletion strains, locus YMR223W, strain ubp8, stronger effect = lower value 0.989 | S. cerevisiae deletion strains, locus YMR231W, strain pep5, stronger effect = lower value 0.979 | S. cerevisiae deletion strains, locus YMR263W, strain SAP30, stronger effect = lower value 1.01 | S. cerevisiae deletion strains, locus YMR307W, strain GAS1, stronger effect = lower value 1 | S. cerevisiae deletion strains, locus YNL067W, strain RPL9B, stronger effect = lower value 1.03 | S. cerevisiae deletion strains, locus YNL071W, strain lat1, stronger effect = lower value 0.984 | S. cerevisiae deletion strains, locus YNL128W, strain TEP1, stronger effect = lower value 1.03 | S. cerevisiae deletion strains, locus YNL153C, strain GIM3, stronger effect = lower value 1.01 | S. cerevisiae deletion strains, locus YNL183C, strain NPR1, stronger effect = lower value 0.942 | S. cerevisiae deletion strains, locus YNL209W, strain ssb2, stronger effect = lower value 0.993 | S. cerevisiae deletion strains, locus YNL233W, strain BNI4, stronger effect = lower value 1.01 | S. cerevisiae deletion strains, locus YNL248C, strain rpa49, stronger effect = lower value 0.98 | S. cerevisiae deletion strains, locus YNL250W, strain rad50, stronger effect = lower value 0.987 | S. cerevisiae deletion strains, locus YNL271C, strain bni1, stronger effect = lower value 0.995 | S. cerevisiae deletion strains, locus YNL298W, strain CLA4, stronger effect = lower value 1 | S. cerevisiae deletion strains, locus YNL307C, strain MCK1, stronger effect = lower value 0.991 | S. cerevisiae deletion strains, locus YNL322C, strain KRE1 (second series), stronger effect = lower value 0.967 | S. cerevisiae deletion strains, locus YNL322C, strain KRE1, stronger effect = lower value 1.01 | S. cerevisiae deletion strains, locus YNR049C, strain mso1, stronger effect = lower value 0.973 | S. cerevisiae deletion strains, locus YNR052C, strain pop2, stronger effect = lower value 0.983 | S. cerevisiae deletion strains, locus YOL006C, strain TOP1, stronger effect = lower value 1.11 | S. cerevisiae deletion strains, locus YOL012C, strain htz1 0.879 | S. cerevisiae deletion strains, locus YOL147C, strain pex11, stronger effect = lower value 0.978 | S. cerevisiae deletion strains, locus YOR001W, strain rrp6, stronger effect = lower value 0.986 | S. cerevisiae deletion strains, locus YOR061W, strain CKA2, stronger effect = lower value 1.01 | S. cerevisiae deletion strains, locus YOR069W, strain VPS5, stronger effect = lower value 1 | S. cerevisiae deletion strains, locus YOR070C, strain gyp1, stronger effect = lower value 0.983 | S. cerevisiae deletion strains, locus YOR080W, strain dia2, stronger effect = lower value 0.978 | S. cerevisiae deletion strains, locus YOR083W, strain WHI5, stronger effect = lower value 0.966 | S. cerevisiae deletion strains, locus YOR106W, strain vam3, stronger effect = lower value 0.988 | S. cerevisiae deletion strains, locus YOR136W, strain idh2, stronger effect = lower value 0.987 | S. cerevisiae deletion strains, locus YOR144C, strain elg1, stronger effect = lower value 0.989 | S. cerevisiae deletion strains, locus YOR184W, strain ser1, stronger effect = lower value 0.968 | S. cerevisiae deletion strains, locus YOR231W, strain MKK1, stronger effect = lower value 0.938 | S. cerevisiae deletion strains, locus YOR265W, strain rbl2, stronger effect = lower value 0.981 | S. cerevisiae deletion strains, locus YOR270C, strain vph1, stronger effect = lower value 0.951 | S. cerevisiae deletion strains, locus YOR290C, strain snf2, stronger effect = lower value 0.911 | S. cerevisiae deletion strains, locus YOR316C, strain cot1, stronger effect = lower value 0.985 | S. cerevisiae deletion strains, locus YPL051W, strain arl3, stronger effect = lower value 0.984 | S. cerevisiae deletion strains, locus YPL055C, strain LGE1, stronger effect = lower value 1.02 | S. cerevisiae deletion strains, locus YPL078C, strain atp4, stronger effect = lower value 0.97 | S. cerevisiae deletion strains, locus YPL106C, strain sse1, stronger effect = lower value 0.948 | S. cerevisiae deletion strains, locus YPL240C, strain hsp82, stronger effect = lower value 0.984 | S. cerevisiae deletion strains, locus YPL241C, strain CIN2, stronger effect = lower value 0.994 | S. cerevisiae deletion strains, locus YPL256C, strain CLN2, stronger effect = lower value 0.963 | S. cerevisiae deletion strains, locus YPR119W, strain clb2, stronger effect = lower value 0.974 | S. cerevisiae deletion strains, locus YPR141C, strain kar3, stronger effect = lower value 0.975 | S. cerevisiae deletion strains, locus YPR163C, strain tif3, stronger effect = lower value 0.988 | S. cerevisiae deletion strains, locus YPR167C, strain met16, stronger effect = lower value 1 | S. cerevisiae deletion strains, strain wtn01, stronger effect = lower value 0.994 | S. cerevisiae strains, strain wild type, stronger effect = lower value 1

From PubChem BioAssay AID1159580 (chemical genetic matrix, 2015)
